High-throughput results: PubChem BioAssay, National Center for Advancing Translational Sciences (NCATS)
KB-3-1 tox – KB-3-1 parental cell cytotoxicity. hit rate 1.4% among 400,000. Potency, µM (series often up to 46.1 µM), hits mostly cytotoxic. AID 1347075. KB-3-1 viability, CellTiter-Glo ATP luminescence, 72 h; note: % is set by controls: 0 for no effect and ±100 for the full control effect; nearly all actives have a fitted effect of over 60% in size
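Cells are dispensed, compounds pinned in, plates held at 37 °C for 72 h, then CellTiter-Glo is added and luminescence read after 10 minutes. Cell line: parental KB-3-1 in phenol-red-free DMEM, 10% FBS.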
MCF10A rerep – induces DNA re-replication in MCF 10a normal breast cells | MCF 10A DNA re-replication, Hoechst nuclear intensity, 48 h | hit rate 2.9% among 350,000 | AID 624296 | Potency, µM (highest dose often 46.1 µM), for the others: at the highest dose activity, positive = re-replication, usual class: activators; note: % of control where 0% means no effect; nearly all actives have a fitted effect of over 50% in size
KB-V1 cytotox – kills drug-selected multidrug resistant KB-V1 cells; AID 1347076; KB-V1 MDR cells viability, CellTiter-Glo, 72 h; Potency, µM (highest dose often 46.1 µM), usual class: cytotoxic; hit rate 3.4% among 400,000; note: % is set by controls: 0 for no effect and ±100 for the full control effect; nearly all actives have a fitted effect of over 60% in size
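Cytotoxicity toward P-gp-expressing KB-V1 cells was determined as loss of CellTiter-Glo luminescence after 72 h at 37 degrees C. Compounds were tested in quantitative HTS format across a concentration range, with curves fitted to normalized data.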
SW480 rerep – DNA re-replication induction in SW480 cells | Potency, µM (series often up to 46.1 µM), inactives show at the top dose re-replication activation, actives largely listed as activators | hit rate 1.8% among 340,000 | AID 624297 | SW480 DNA re-replication, Hoechst DNA content imaging, 48 h; note: % of control where 0% means no effect; nearly all actives have a fitted effect of over 55% in size
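Per well, 250 cells were exposed to pinned compound for 48 hr. Nuclear DNA was visualised with Hoechst (40 min, 37 C) and total object intensity recorded by fluorescence scanning.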
HT1080 IDH1KD tx – HT-1080 IDH1 knockdown cell toxicity (counter line); hit rate 2% among 360,000; AID 686971; Potency, µM (titrated, usually from 46.1 µM), inactives show at the highest dose activity, negative = toxicity, most hits filed as cytotoxic; HT-1080 IDH1 knockdown viability, ATP luminescence, 48 h;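 note: 0% = DMSO wells and -100% = cell-free medium wells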
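Viability of IDH1-knockdown HT-1080 fibrosarcoma cells was assessed by CellTiter-Glo after 48 h at 37 °C with titrated compound; concentration-effect curves were classified by fit quality and response size.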
HT1080NT lethal – kills 2HG-producing HT-1080-NT fibrosarcoma cells; HT-1080-NT fibrosarcoma viability, CellTiter-Glo ATP luminescence, 48 h; Potency, µM (doses to about 46.1 µM), for the others: at the top dose activity, negative = less viability, actives largely listed as cytotoxic; hit rate 1.6% among 360,000; AID 686970;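 note: NT is the 2HG producing partner of a matched IDH1 knockdown line; 0% = DMSO-treated cells and -100% = media-only wells without cells; nearly all actives have a fitted effect of over 55% in size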
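Luminescent CellTiter-Glo readout after 48 hours of compound exposure at 37 degrees C defined viability of HT-1080-NT cells. Activity was normalized to DMSO wells and cell-free media wells; concentration-response curves were fitted and assigned curve classes.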
* = called active by the depositor; i = inactive; ? = inconclusive; / = not tested or not shown; [ ] = dose if it differs, or a comment. Sampled rows, rich in hits. Any-hit rate of the full collection: about 7.9%. Calls come from the whole dose curve; as a rule, active = well fitted curve in the direction sought with a large enough effect; inconclusive = small, poorly fitted or top-dose-only effect, or another doubt; inactive = no such curve, though single readings can be large; an effect the other way counts as inactive or inconclusive. Potency is the fitted concentration of half-maximal effect.

SMILES	KB-3-1 tox	MCF10A rerep	KB-V1 cytotox	SW480 rerep	HT1080 IDH1KD tx	HT1080NT lethal
COc1c(C(=O)Nc2ccc(CN3CCOCC3)cc2)cc2ccccc2c1Br	i	?	?	?	?	-12%
OCCN=C1CCCc2c1[nH]c1ccc(Br)cc21	1µM*	21%	0.33µM*	-2%[9.22 µM]	0%	-5%
N#C/C(=C(/O)c1ccc(F)cc1)c1nc2ccccc2s1	8.2µM*	?	?	-1%	-28%	-7%
COc1ccccc1Nc1ccc([N+](=O)[O-])cc1N	?	?	i	-8%	-12%	-1%
CCCCN(C(=O)C1CC(=O)N(c2ccc(C)cc2)C1)c1c(N)n(CCC)c(=O)[nH]c1=O (stereo unspecified)	i	2%	i	6%	-2%	-2%
Cc1ccc(-c2csc(NC(=O)Cn3cnc4c3c(=O)n(C)c(=O)n4C)n2)cc1C	i	21µM*	i	11%	-3%	1%
CN(Cc1ccc2c(c1)CCCN2C)C(=O)[C@H]1O[C@@H](n2ccc(=O)[nH]c2=O)[C@H](O)[C@@H]1O	i	/	i	/	19%	30%
COc1ccc(-c2cc(C)no2)cc1S(=O)(=O)NCCc1ccco1	i	1%	i	0%	-13%	0%
Cc1cc(Nc2cccc([N+](=O)[O-])c2)n2c(nc3ccccc32)c1C#N	5.2µM*	6.3µM*	3.3µM*	?	16µM*	?
N#C/C(=C(/O)COc1ccccc1)c1nc2ccccc2s1	?	?	i	?	7%	0%
CN(C)CCCNC(=S)Nc1ccc(-c2ccccc2)cc1	i	4%	i	10%	?	21µM*
CCOC(=O)C1=C(CC)Nc2ccccc2N/C1=N\S(=O)(=O)c1ccc2ccccc2c1	i	?	i	22%	15µM*	18µM*
CCNC(=O)C1(C)CCN(C(=O)c2ccc(C#N)cc2)C1 (stereo unspecified)	i	/	i	/	22%	30%
FC(F)(F)c1cccc(/C=N/NC(=S)NC2CCCCC2)c1	i	?	i	-6%	?	?
C=CCNC(=S)N/N=C/c1ccc(-c2ccc(OC)cc2)o1	?	21µM*	7.3µM*	?	?	?
CCOc1ccccc1NC(=O)CCCc1nc2ccccc2c(=O)[nH]1	i	28%	18µM*	6%	?	1%
CCOc1ccc(S(=O)(=O)Oc2ccc3ccccc3c2)cc1	?	?	?	-1%	-18%	-7%
CCc1ccc(Nc2cc(C)nc3nc(Cc4ccc(Cl)cc4)nn23)cc1	21µM*	/	?	/	/	/
CC(=O)c1ccc(NC(=S)NC(C)c2ccc(Cl)cc2Cl)cc1 (stereo unspecified)	i	?	18µM*	-4%	?	?
O=C(NCCC1=CCCCC1)C1CCC(CNc2nc(=S)[nH]c3ccccc23)CC1 (stereo unspecified)	?	26µM*	21µM*	10%	-9%	-2%
Cc1ccc(S(=O)(=O)NC(C)(C)CN2CCc3ccccc3C2)cc1	i	20%	?	6.5µM*	0%	-24%
O=C(Nc1nnc(SCC(=O)N2CCCc3ccccc32)s1)c1cccc2ccccc12	i	-2%	i	-4%	-15%	-17%
COc1ccc(C2CC(c3ccccc3Cl)=NN2c2ccc(S(N)(=O)=O)cc2)cc1 (stereo unspecified)	i	?	i	2.3µM*	?	18µM*
CCC(=O)N1CCc2cc(S(=O)(=O)CCC(=O)NCc3ccco3)ccc21	?	8.2µM*	i	?	?	-24%
COc1cc(NC(=O)CN2c3ccccc3S(=O)(=O)c3ccccc32)cc(OC)c1	i	/	i	/	/	/
SMILES	KB-3-1 tox	MCF10A rerep	KB-V1 cytotox	SW480 rerep	HT1080 IDH1KD tx	HT1080NT lethal
CC(=O)Nc1cccc(-c2ccnc3c2CC(C)(C(=O)NCc2ccc(N(C)C)cc2)O3)c1 (stereo unspecified)	10µM*	/	?	/	5.2µM*	?
Cc1ccc(Cn2nc3n(c2=O)-c2cc(Cl)ccc2OC3)cc1	i	/	i	/	/	/
Cc1nn(-c2ccc(Cl)cc2)c(=O)c2ccccc12	i	-5%	i	-12%	-7%	3%
COCCCN(C(=O)c1cc(Cl)nc2ccccc12)c1c(N)n(Cc2ccccc2)c(=O)[nH]c1=O	i	-1%	?	0%	10%	1%
CC1C/C(=C/c2ccccn2)C(=O)/C(=C/c2ccccn2)C1 (stereo unspecified)	?	2.3µM*	i	0.29µM*	0.58µM*	0.65µM*
COc1ccc(NC(=O)CCc2ccccc2)cc1S(=O)(=O)N1CCOCC1	i	6%	i	-9%	11%	10%
CSc1nc(C)c2c(n1)N(c1ccc(C(C)C)cc1)CC2	i	8%	8.2µM*	14%	1%	5%
CN(C)/C=N/c1ncc(C(=O)c2ccccc2)s1	i	257%[0.0737 µM]	i	-12%	1%	0%
COc1ccc(C)cc1-n1nnnc1SCC(=O)Nc1cccnc1Cl	i	-3%	13µM*	5%	1%	-1%
O=C(CCCN1C(=O)/C(=C/c2cccc(Br)c2)SC1=S)NCCCN1CCOCC1	?	23µM*	?	-2%	?	?
COc1ccc(CN(C)C(=O)c2cc(-c3ccccc3)nc3ccc(C)cc23)c(OC)c1	18µM*	/	?	/	?	?
Cc1ccc(/C=C2/Sc3ccc(C(=O)N4CCN(c5ccccn5)CC4)cc3NC2=O)cc1	i	8.2µM*	i	20%	3%	-1%
COc1ccc([N+](=O)[O-])cc1NC(=S)NC(NC(=O)C(c1ccccc1)c1ccccc1)C(Cl)(Cl)Cl (stereo unspecified)	?	?	i	0%	5.8µM*	?
CCCn1c(=O)c2c(nc3n2CCCN3CCc2ccccc2)n(C)c1=O	i	11%	?	-1%	-1%	3%
Cc1c2ccccc2nc2ccccc12	i	-2%	i	-5%	-1%	3%
COc1cc(F)ccc1-c1csc(C(NC(C)=O)c2ccccc2)n1 (stereo unspecified)	i	/	i	/	3%	1%
O=C(CNC(=S)NC(=O)c1ccc(Br)o1)c1ccccc1	i	6.5µM*	i	21µM*	-1%	-1%
